Screening data as filed in PubChem.
HT1080 IDH1KD tx: kills HT-1080 cells with IDH1 knockdown; HT-1080 IDH1 knockdown viability, ATP luminescence, 48 h; Potency, µM (doses to about 46.1 µM), usual class: cytotoxic; 360,000 tested, 2% active; AID 686971
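Using the IDH1-knockdown HT-1080 line run in the same batch and compound series as the NT line, viability after 48 h at 37 °C was determined by CellTiter-Glo luminescence and expressed as % activity.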
HT1080NT lethal: kills 2HG-producing HT-1080-NT fibrosarcoma cells; HT-1080-NT fibrosarcoma viability, CellTiter-Glo ATP luminescence, 48 h; 360,000 tested, 1.6% active; AID 686970; Potency, µM (titrated, usually from 46.1 µM), actives largely listed as cytotoxic;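 note: NT is the 2HG producing partner of a matched IDH1 knockdown line; nearly all actives have a fitted effect of over 55% in size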
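Compounds were tested in concentration-response format on HT-1080-NT cells for 48 hours at 37 degrees C. Cell viability came from CellTiter-Glo luminescence; curves were classified by r2, response magnitude and activity.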
TDP1 cell noCPT: qHTS for Inhibitors of human tyrosyl-DNA phosphodiesterase 1 (TDP1): qHTS in cells in absence of CPT; 420,000 tested, 15% active; DT40 Tdp1-/- hTDP1 cells, no CPT, ATP luminescence, 48 h; Potency, µM (doses to about 46.2 µM), most hits filed as inhibitors; AID 686978, 2013; note: nearly all actives have a fitted effect of over 55% in size
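Readout: luminescence from CellTiter-Glo after 30 min in the dark at RT. Cells: DT40 Tdp1-/- with stable hTDP1, 400/well. Exposure: compounds alone, ≥48 hr, 37 °C.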
IL-1B inflam inh: blocks inflammasome-driven IL-1 beta release; activity change, % at 57.5 µM; AID 743279; 360,000 tested, 4.7% active; THP-1 LPS/ATP IL-1B secretion, AlphaLISA, 16 h; active compounds read low; in the data active = activity change below about -50%; inconclusive = mostly about -30% to -49%
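Secreted IL-1B measured by AlphaLISA bead assay after 16 h compound exposure of THP-1 cells; compounds (final up to 57.5 uM) added 1 h before LPS (250 ng/mL) and ATP (1.25 mM) stimulation; lower signal means less secretion.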
TDP1 cell CPT: growth inhibition of DT40 Tdp1-/-;hTDP1 cells with camptothecin (screen for TDP1 inhibitors) | 420,000 tested, 12% active | Potency, µM (highest dose often 46.2 µM), most hits filed as inhibitors | AID 686979 | chicken DT40 Tdp1-/-;hTDP1 cells + 20 nM CPT, ATP luminescence, 48 h; note: nearly all actives have a fitted effect of over 55% in size
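Cell growth measured by CellTiter-Glo luminescence after a minimum 48 h, 37 C compound exposure with 20 nM CPT in Tdp1-knockout DT40 cells stably expressing hTDP1, seeded 400/well; qHTS titration format.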
Numbers stand for hits; 0 = inactive; ? = inconclusive; - = no result given; [ ] = dose if it differs, or a comment. Rows were chosen to be rich in hits. Some 19% of all compounds tested hit in one or more screens of this group. Unless noted, calls come from the whole dose curve; as a rule, active = well fitted curve in the direction sought with a large enough effect; inconclusive = small, poorly fitted or top-dose-only effect, or another doubt; inactive = no such curve, though single readings can be large; an effect the other way counts as inactive or inconclusive.

SMILES	HT1080 IDH1KD tx	HT1080NT lethal	TDP1 cell noCPT	IL-1B inflam inh	TDP1 cell CPT
CCOC(=O)C1CCN(C(=O)c2cc3c(s2)-c2ccccc2OC3)CC1	0	0	?	0	14.6µM
COc1ccccc1NC(=O)CN1CCC(C(=O)c2ccc(F)cc2)CC1	0	0	?	0	?
O=C(CCN1CCC(c2ccccc2)C1)c1ccccc1 (centres undefined)	?	0	3.7µM	0	3.7µM
N#CC1=C(N)NC(SCC(=O)O)=C(C#N)C12CCCC2	0	0	0	0	0
Clc1ccccc1-c1nnc2sc(CCc3ccccc3)nn12	0	0	?	0	?
CCOC(=O)C1(C)CCCCCN1C(=O)c1ccc(OC)c(C(F)(F)F)c1 (centres undefined)	0	0	10µM	0	23µM
CCCc1nc2ccccc2n2c(-c3cccc(C)c3)c3c(=O)n(C)c(=O)n(C)c3c12	-	-	8.2µM	-	?
COc1ccc(OC)c(CN2CCCC(C(=O)c3ccccc3SC)C2)c1 (centres undefined)	?	?	9.2µM	-68	13µM
COc1cccc(NS(=O)(=O)c2ccc(OC)c(OC)c2)c1	0	0	?	0	?
CCOC(=O)c1c(C)[nH]c(C(=O)N/N=C/c2cccc(OC)c2)c1C	?	?	15µM	0	?
N/C(=N\OC(=O)c1ccccc1Cl)c1ccncc1	0	0	0	0	0
Cc1ccc(NS(=O)(=O)c2ccc3nc(-c4ccccc4)[nH]c3c2)c(Br)c1	-	-	23.1µM	-	14.6µM
CC1CCN(S(=O)(=O)c2cccc(C(=O)N3CCN(c4ccc(F)cc4)CC3)c2)CC1	0	?	?	0	15µM
O=c1c2cc3c(cc2nc2sc(Nc4ccc(F)c(Cl)c4)nn12)OCO3	-	-	0	-	0
COCCn1c(CN2CCN(c3ccccc3)CC2)nc2c1c(=O)n(C)c(=O)n2C	0	0	10.3µM	0	10.3µM
Cc1ccc(-c2noc(CNC(=O)c3ccc(C)c(Cl)c3)n2)cc1	-	-	23µM	-	?
Cc1nc2ccc(Br)cc2c(=O)n1Cc1cccs1	0	0	0	0	0
O=C(/C=C/c1ccco1)Nc1ccc(Cl)c(-c2nc3cc(Cl)ccc3o2)c1	-	-	25.9µM	-	?
Cc1ccnc(NC(=O)c2cc([N+](=O)[O-])cc([N+](=O)[O-])c2)c1	0	0	0	0	0
CCCOc1ccccc1C1CC(=O)Nc2cc3c(cc21)OCCO3 (centres undefined)	1.5µM	1.3µM	0.65µM	0	0.73µM
Cc1nnc(C)c2c(C)n(C(C)c3ccccc3)c(C)c12 (centres undefined)	?	0	12µM	0	16µM
Cn1cnnc1SCC(=O)Nc1cc(C(=O)O)cc(C(=O)O)c1	-	-	0	-	0
Cc1ccccc1/C=N/Nc1nc2ccccc2[nH]1	0	0	?	-68	?
CCN(CC)CCOC(=O)c1ccc(NC(=O)c2ccc(Cl)c(S(=O)(=O)N3CCCCCC3)c2)cc1	?	?	?	-68.8	20.6µM
CSc1ccc(Cn2c(C)c(C(=O)NCc3ccccc3C(F)(F)F)sc2=O)cc1	0	0	?	-	?
SMILES	HT1080 IDH1KD tx	HT1080NT lethal	TDP1 cell noCPT	IL-1B inflam inh	TDP1 cell CPT
CCn1c(=O)cc(SCC(=O)NCCc2cc(OC)ccc2OC)c2ccccc21	-	-	21µM	-	21µM
Cc1cc(NC(=O)CCSc2ccccc2)ccc1Br	0	0	0	-67	0
Cc1ccc(-n2nc3c(N4CCC(C(=O)N5CCN(C)CC5)CC4)nnc(C)c3c2C)cc1	0	0	0	0	0
CCCN(CC(=O)Nc1ccc(Cl)cc1Cl)C(=O)/C=C/c1cc(OC)ccc1OC	0	0	29.1µM	0	?
CCN(CC)S(=O)(=O)c1ccc2oc(C(=O)N3CCc4ccccc4C3)c(C)c2c1	0	0	2.06µM	0	?
COc1cccc(CNC(=O)C2CCN(c3nnc(-n4c(C)ccc4C)s3)CC2)c1OC	-	-	0	-	?
Cc1cc(NC(=O)CN(C)CCOc2ccccc2)ccc1Br	?	?	18µM	-52	18µM
C=CCNC(=S)NNC(=O)c1ccc(OCC)cc1	0	0	21µM	0	?
Cc1ccc(C)c(S(=O)(=O)Nc2nc3ccc(S(N)(=O)=O)cc3s2)c1	0	0	0	0	0
O=C(CCN1CCC(c2ccccc2)C1)c1cccs1 (centres undefined)	4µM	?	2.6µM	0	1.8µM
O=[N+]([O-])c1c(Nc2ccccn2)cc(Cl)c2nonc12	?	?	5.17µM	-101.1	1.84µM
Nc1ccc(/C=C/C(=O)c2cccs2)cc1	0	0	?	-109	0
CCOC(=O)N1CCN(C(=O)CSCC(=O)Nc2nc(-c3ccccc3)cs2)CC1	0	0	?	0	21µM
CN(C(=O)C1CCCCN1S(=O)(=O)c1ccccc1)c1ccccc1 (centres undefined)	0	0	?	0	?
COC(=O)c1sc2cccc(F)c2c1S(=O)(=O)Nc1ccc(N(C)C)cc1	-	-	0	-	0
CCN(CC)CCCN(C(=O)c1ccccc1F)c1nc(-c2ccc(OC)cc2)cs1	?	18µM	?	-65	?
COc1ccc(CCNC(=O)C2CCCN(c3ncnc4c3nc3n4CCCCC3)C2)c(OC)c1 (centres undefined)	0	0	?	0	?
COc1cccc(C(=O)NC(=S)Nc2ccccc2N2CCCCC2)c1	0	0	?	0	?
O=C(CCNS(=O)(=O)c1ccccc1)N1CCC(Cc2ccccc2)CC1	0	0	?	-50	?
Cc1cc2cc3c(cc2nc1SCC(=O)Nc1ccccc1)CCC3	0	0	13µM	0	15µM
CCN(CC)c1ccc(NC(=O)c2[nH]c(C)c(C(C)=O)c2C)c(C)c1	0	0	18.4µM	0	23.1µM
COc1ccccc1NC(=O)CNC(=O)c1ccc(Br)o1	0	0	0	0	0
Cc1ccc(S(=O)(=O)NCCC(=O)NCC(=O)Nc2c(C)cccc2C)cc1C	0	0	0	0	0
CCOc1ccc(NC(=O)Cn2c(=O)oc3cc(S(=O)(=O)N4CCCCCC4)ccc32)cc1	-	-	21µM	-	21µM
Cc1onc(-c2c(Cl)cccc2Cl)c1C(=O)NN1CCCCCC1	0	0	0	-	0
